# Results: PubChem BioAssay (NCI)
# About 83,000 compounds went through this panel and 20% of them were active in at least one assay; those are over-represented in the sample as a whole.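 A percent growth of 40 corresponds to 60% growth inhibition; 0 means no net growth; -100 means all cells died. Active threshold: below 10.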 Unmarked numbers belong to inactive results. Active and inactive are the calls of the source.
# Columns and labels:
# Experiment in all cases: NCI-60 one-dose screen, 48 h (100 = growth as untreated, 0 = no growth, -100 = all killed)
# Conditions in all cases: 10 µM
# HCT-15 colon = tested on: HCT-15 colon
# HT29 colon = tested on: HT29 colon
# SNB-75 CNS = tested on: SNB-75 CNS
# SNB-19 CNS = tested on: SNB-19 CNS
# U251 CNS = tested on: U251 CNS
# PC-3 prostate = tested on: PC-3 prostate
# SK-MEL-5 melanoma = tested on: SK-MEL-5 melanoma
# UACC-62 melanoma = tested on: UACC-62 melanoma
# LOX IMVI melanoma = tested on: LOX IMVI melanoma
# SK-MEL-28 melanoma = tested on: SK-MEL-28 melanoma
Structure (SMILES),growth (HCT-15 colon),growth (HT29 colon),growth (SNB-75 CNS),growth (SNB-19 CNS),growth (U251 CNS),growth (PC-3 prostate),growth (SK-MEL-5 melanoma),growth (UACC-62 melanoma),growth (LOX IMVI melanoma),growth (SK-MEL-28 melanoma)
Cn1c(O)c(N=Nc2nc(-c3cc4ccccc4oc3=O)cs2)c2cc(Br)ccc21,88.5%,118%,54.7%,12.5%,21.3%,102%,96%,65%,56.7%,99.8%
O=C(CSc1nnc(-c2c[nH]c3ccccc23)n1-c1ccccc1)Nc1ccc(C(=O)/C=C/c2cccc([N+](=O)[O-])c2)cc1,84.1%,101%,99.8%,86.5%,92.5%,87%,91.3%,76.5%,75.6%,102%
COc1cccc(/C=N/NC(=O)c2ccc3nc(-c4ccc(Cl)cc4)[nH]c3c2)c1O,4.8% (active),-79.7% (active),-81.8% (active),-98.6% (active),-90.8% (active),-55.1% (active),-98% (active),-92% (active),-97.2% (active),-98.3% (active)
COc1ccc2nc(Cl)c(-c3cc(-c4ccccc4)nc(=S)[nH]3)cc2c1,46.4%,43.7%,41.5%,83.6%,87.2%,67.3%,6.49% (active),23.2%,60.3%,50%
COc1cc(/C=N/NC(=O)c2ccc3nc(-c4ccc(Cl)cc4)[nH]c3c2)cc(OC)c1OC,55.7%,-50.2% (active),-47.5% (active),-94.1% (active),-86.6% (active),-41.6% (active),-82.6% (active),-76.7% (active),-81.1% (active),-87.9% (active)
CCOC(=O)C1=C(N)N(c2ccc(Cl)cc2)C2=C(C(=O)CC(C)(C)C2)C1c1ccc(N2CCOCC2)cc1 (stereo not given),92.5%,104%,109%,91.2%,88.2%,92%,80.3%,82.8%,115%,105%
C#CCNC(=O)CCC(=O)OC[C@]12CC[C@@H](C(=C)C)[C@@H]1C1CC[C@@H]3[C@@]4(C)CCCNC(C)(C)[C@@H]4CC[C@@]3(C)[C@]1(C)CC2 (stereo not given in full),-64.9% (active),-68.1% (active),98.8%,34%,-74.2% (active),-20.3% (active),-100% (active),-42.8% (active),-100% (active),-98.5% (active)
CCCn1c(=O)c2[nH]c(-c3ccc(OCc4nc5ccc(C)cc5[nH]4)cc3)nc2n(CCC)c1=O,23.5%,38.7%,-38.1% (active),34%,6.38% (active),39.2%,12.8%,2.25% (active),-20.3% (active),39.9%
COc1cc(/C=C/C(=O)c2ccc(NC(=O)CSc3nnc(-c4c[nH]c5ccccc45)n3-c3ccccc3)cc2)cc(OC)c1OC,23.5%,51%,94.9%,68.9%,18.7%,65.6%,90.2%,59.1%,4.61% (active),104%
O=C(c1ccc(Cl)cc1)C1[C@H](c2ccccc2Br)[C@@H](c2ccccc2)NC12C(=O)Nc1ccc(Br)cc12 (stereo not given in full),9.81% (active),-36% (active),31.9%,36.2%,-29.1% (active),6.63% (active),14.4%,19.6%,-100% (active),43.8%
Nc1nc(Nc2ccc(Cl)cc2)nn1Cc1cccc(Br)c1,29.9%,54.1%,69.9%,57.2%,58.6%,22.9%,47.4%,29.9%,13.7%,44.8%
CN1CCCN(Cc2ccc(C(=O)Nc3cccc(Nc4ccc5c(O)cccc5n4)c3)cc2C(F)(F)F)CC1,-55.6% (active),-55.2% (active),13.9%,-81.2% (active),-65.7% (active),2.18% (active),-100% (active),-94.8% (active),-95.5% (active),-100% (active)
CN1C(=O)N(C)C2SC(N/N=C/c3cccs3)=NC21 (stereo not given),20.2%,7.66% (active),-1.77% (active),30.3%,22.8%,48.3%,8.57% (active),4.74% (active),28.7%,47.5%
COc1ccc(N(C)c2cc(C#N)nc3ccccc23)cc1N,0.224% (active),-22.1% (active),15.3%,12.2%,9.78% (active),30.3%,-47.7% (active),23.5%,15%,56.3%
Cc1ccc(-c2nc3ccc(C(=O)N=Nc4c(O)[nH]c5ccc(Br)cc45)cc3[nH]2)cc1,96.6%,47.9%,107%,46.1%,-76% (active),62.6%,84.1%,98%,-27.8% (active),99.3%
O=c1c2ccccc2nc(COc2ccccc2)n1/N=C/c1ccc(F)cc1,76.5%,61.4%,105%,87.7%,101%,76.2%,68.5%,62.9%,94.9%,96%
